High-throughput results deposited in PubChem BioAssay by National Center for Advancing Translational Sciences (NCATS).
KCNH2 3.1 block: qHTS for Inhibitors of KCHN2 3.1: Mutant qHTS; 0.95% of 340,000 active; U2OS KCNH2 3.1, thallium flux FluxOr; hits give low values; activity change, % (tested at about 1.8 µM);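 active means maximum activity change below -70%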;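 further: thallium influx rate constant from kinetic fluorescence after stimulation buffer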
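FluxOr-based Tl+ influx in U2OS cells transduced with KCNH2 3.1 virus; rate constants normalized to DMSO controls.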
KCNH2 WT inh: qHTS for Inhibitors of KCHN2 3.1: Wildtype qHTS. Voltage-gated inwardly rectifying potassium channel KCNH2 (Homo sapiens), Q12809. U2OS, BacMam KCNH2, thallium flux FluxOr; hits give low values. activity change, % at 1.84 µM. 0.37% of 340,000 active. AID 720551, 2013;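 active means maximum activity change below -70%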
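U2OS cells transduced with wild-type KCNH2 virus are loaded with FluxOr dye for 45 min, and thallium flux is measured in kinetic reads before and after stimulation buffer. Rate constants are normalized to DMSO controls.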
Luc counter: Counterscreen for Luciferase (Kinase-Glo TM) Inhibition. Luciferin 4-monooxygenase (Photuris pensylvanica), Q27757. 0.28% of 200,000 active. Kinase-Glo luciferase, ATP luminescence, 8 min. Potency, µM (titrated, usually from 38.3 µM), without a hit: top-dose activity change, negative = inhibition, hits mostly inhibitors; active means well fitted inhibition curve with a large enough effect; further: potency means the concentration at half of the fitted maximal effect; nearly all actives have a fitted effect of over 60% in size
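Kinase-Glo luciferase light output from ATP and luciferin was measured with 10 uM ATP, within the enzyme's linear range. Buffer: 50 mM imidazole pH 7.2, 50 mM KCl, 7 mM MgCl2, 0.01% Tween 20, 0.05% BSA; luminescence read after 8 min at ambient temperature.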
Numbers without * were called inactive; ? = inconclusive; nt = no result given; [ ] = remark or other dose. Compounds with a hit are over-represented: about 1.2% of the library has one in this group of screens. On the % scale 0 is the no-effect control and ±100 the full control effect.

SMILES | KCNH2 3.1 block | KCNH2 WT inh | Luc counter
COc1ccc(/C=C/C(=O)NCCCN2CCCC2)cc1 | -4 | 20 | nt
COc1ccc(NC(=S)N2CCC(C(=O)c3ccc(F)cc3)CC2)cc1 | -19 | 5 | nt
Cc1ccc(/C=C/C(=O)NCCCN2CCN(CCCNC(=O)/C=C/c3ccc(C)cc3)CC2)cc1 | -122* | -119* | 2%
CCCc1ncc(CN2CCCCC2C(=O)Nc2ccc(Oc3ccccc3)nc2)cn1 (configuration not stated) | 3 | -1 | nt
CC(=O)c1cc2c(=O)c3cc(C)ccc3oc2nc1C | 16 | -1 | ?
Cc1ccc(C(=O)CCC(=O)NC2=NCCS2)cc1 | 8 | -18 | nt
CCCCN(C)CCCNC(=O)C1CCC(CNS(=O)(=O)c2c(C)cc(C)cc2C)CC1 (configuration not stated) | -77* | -26 | nt
COc1cnn(-c2cccc(C(F)(F)F)c2)c(=O)c1Cl | -7 | 6 | nt
CC(C)[C@@H](C(=O)N1CCCC1)N1C(=O)N2CCc3c([nH]c4ccccc34)[C@@]2(C)C1=O | 7 | 2 | nt
CCCCC(CC)C(=O)Nc1cc(C(=O)NCCC)ccc1N1CCC2(CC1)CC(c1ccccc1)=NO2 (configuration not stated) | -94* | -109* | nt
CCOc1ccc(/C=C2\SC(=S)N(CC(=O)N(CCO)C(C)(C)C)C2=O)cc1 | 6 | 10 | -4%
CCOc1ccccc1CN1CCNC(=O)C1CC(=O)N(C)Cc1cnccn1 (configuration not stated) | -115* | 9 | nt
CCOc1ccc(-n2c(CCc3ccccc3)n[nH]c2=S)cc1 | -1 | 6 | -3%
O=C(CSc1nnc2ccc(-c3cccnc3)nn12)Nc1cccc(F)c1 | 8 | 2 | nt
FC(F)(F)c1cnc(-c2cnc(-c3cccnc3)nc2)c(Cl)c1 | -2 | -6 | -3%
CCOC(=O)C1(Cc2ccccc2)CCN(C2Cc3ccccc3C2)CC1 | -86* | -3 | -3%
Cc1ccc(Nc2nc(N)nc(CN3CCN(C(=O)c4ccco4)CC3)n2)cc1Cl | -94* | -10 | 0%
Cn1c(N/N=C/c2c[nH]c3ccccc23)nc2ccccc21 | 7 | 33 | -7%
COc1cc(/C=N/NC(=O)CC2(C)OCCCO2)ccc1OCc1ccccc1 | -9 | 4 | -1%
CC(C)(C)NC(=O)Cn1c(SCC(=O)NC2CC2)nc2ccccc21 | 8 | 4 | nt
CCN(CC(=O)Nc1cc(Cl)ccc1C)C(=O)C1CC1 | -15 | 6 | nt
COc1cccc(OCCNC(=O)c2cc(OC)c(OC)c(OC)c2)c1 | 7 | 4 | nt
CC(C)c1ccc(CN2CCC(n3nccc3NC(=O)C3CCCC3)CC2)cc1 | -72* | 7 | nt
CCC(=O)N1c2ccc(S(=O)(=O)N3CCN(c4ccc([N+](=O)[O-])cc4)CC3)cc2CC1C (configuration not stated) | -99* | -12 | nt
O=C1[C@@H]2Cc3c([nH]c4ccccc34)C(c3ccccc3)N2C(=O)CN1C1CCN(Cc2ccccc2)CC1 (some centres not stated) | ? | -7 | nt
SMILES | KCNH2 3.1 block | KCNH2 WT inh | Luc counter
C[C@@H](C(=O)Nc1ccc(OC(F)F)c(Cl)c1)N1C(=O)C2CC=CCC2C1=O (some centres not stated) | -3 | -7 | nt
CCOC(=O)CNC(=O)c1ccc(C)cc1 | 2 | -1 | -8%
O=C(O)c1ccc(C(=O)O)c(C(=O)O)c1.[NH-][C@@H]1CCCC[C@@H]1[NH-].[Pt] | nt | nt | -3%[7.66 µM]
O=C(NCc1ccccn1)c1cccc(NS(=O)(=O)c2ccccc2)c1 | -7 | -22 | nt
COC(=O)[C@@]1(Cc2ccccc2)[C@H]2c3cc(C(=O)N(C)C)n(Cc4c(CO)[nH]cc(C)c4=O)c3C[C@H]2CN1C(=O)c1ccccc1 | nt | nt | -5%
COc1ccc(N2CC(C(=O)N3CCN(c4ccccc4OC)CC3)CC2=O)cc1 (configuration not stated) | 17 | 7 | nt
COc1cccc(CNC(=O)CCC2CCCN(C(=O)CCC(F)(F)F)C2)c1 (configuration not stated) | -8 | -9 | 5%
O=C(CCN1CCCCC1)Nc1ccc(Br)cc1 | -7 | 6 | 1%
CC1CCc2c(sc3ncnc(SC(C)C(=O)NCC4CCCO4)c23)C1 (configuration not stated) | 23 | 19 | nt
CCN1CCN(c2nc3c(c(=O)[nH]c(=O)n3C)n2Cc2ccccc2)CC1 | 4 | 10 | nt
O=C(CN1CCN(S(=O)(=O)c2ccccc2F)CC1)Nc1ccnn1C1CCCC1 | -7 | -9 | nt
CCOc1nc2c(c(=O)n(C)c(=O)n2C)n1Cc1ccccc1Cl | 6 | -14 | 1%
CCN(CC)C(=O)Cn1cc(S(=O)(=O)CC(=O)Nc2ccccc2F)c2ccccc21 | -6 | -2 | nt
COc1ccc(/C=N/Nc2ncccc2[N+](=O)[O-])c(OC)c1 | 10 | -6 | 11µM*
Nc1ccccc1Nc1cc(-c2cccc(Cl)c2)nn1-c1ccccc1 | -8 | -5 | -1%
CSC1=NC2(CC(c3ccccc3)Oc3cc(O)ccc32)CC(C)(C)N1 (configuration not stated) | -94* | ? | 3%
Cn1cc(CN2CCC(n3nccc3NC(=O)C3CCCC3)CC2)cn1 | 6 | 0 | nt
Brc1cc2c(cc1Br)OCCOCCOCCOCCO2 | 10 | 10 | 4%
CCOC(=O)c1cc2c(ccn2-c2ccc(F)cc2)n1CC(=O)N(CC)CC | -1 | nt | -2%
CN1CCN(C(=O)c2cnn(-c3ccccc3)c2NC(=O)c2ccc(Br)cc2)CC1 | -76* | -79* | nt
COc1cccc(C=Nc2ccc(N3CCOCC3)cc2)c1O | 10 | 1 | nt
CC(C)(C)c1ccc(C(=O)NCCCN2CCN(CCCNC(=O)c3ccc(C(C)(C)C)cc3)CC2)cc1 | -114* | -6 | 0%
CC1CC(C)CN(Cc2nc(N)nc(Nc3ccccc3)n2)C1 (configuration not stated) | -31 | 30 | -2%
CCOc1ccccc1NC(=O)Nc1ccon1 | -5 | 3 | nt
Nc1nc(CN2CCN(Cc3ccc4c(c3)OCO4)CC2)nc(Nc2ccccc2)n1 | -76* | -24 | -1%
SMILES | KCNH2 3.1 block | KCNH2 WT inh | Luc counter
Cc1ccc(-c2noc(CSc3nnc(Cc4ccccc4)n3-c3ccc(Cl)cc3)n2)cc1 | -74* | 4 | -2%
C=CCOc1cccc(C(=O)N2CCC(CCC(=O)NC3CC3)CC2)c1 | 1 | -2 | nt
COc1ccc(N2CCN(C(=O)CCCCCn3c(=O)[nH]c4ccsc4c3=O)CC2)cc1 | 0 | 2 | 1%
CCn1nnnc1SCC(=O)N1N=C(c2cccs2)CC1c1cccs1 (configuration not stated) | -3 | -13 | nt
O=C1NC2(CCCCCC2)C(=O)N1Cc1ccc(F)cc1Cl | -127* | -3 | nt
Cn1c(CCN2CCOCC2)nc2cc(NS(=O)(=O)c3ccccc3)ccc21 | -3 | 23 | nt
CC1(C)Cc2c(sc(NC(=O)C(=O)NCC3CCCO3)c2C(N)=O)CO1 (configuration not stated) | 3 | -95* | nt
